Measured values reported in PubChem BioAssay (NCATS).
Inconclusive results are not listed. Calls of active or inactive are those of the source. Unless noted, calls follow the shape of the dose curve; as a rule, active = well fitted curve in either direction with a large enough effect (not every such curve was filed as active); inconclusive = small, poorly fitted or top-dose-only effect, or another doubt; inactive = flat fitted curve, though single readings scatter.

What was measured:
[1] = NFAT Signaling Pathway (AID 444); conditions: Jurkat NFAT-bla M1, carbachol, beta-lactamase ratio, 5 h; at 17.2 µM (top of the series) unless noted;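 also: carbachol stimulus at about its EC50 of 1 µM final; % is scaled to controls: 0 for no effect and ±100 for the full control effect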
How it was run: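 Read-out: CCF4 FRET ratio (460 nm/530 nm) after 1 h RT dye loading, used for %activity and AC50 from titration series. Cells: Jurkat NFAT-β-lactamase/M1 line, treated with compound plus 1 uM carbachol for 5 h, 37 °C.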

[2] = Stat Signaling Pathway (AID 446); conditions: ME-180 (cervical carcinoma) SIE beta-lactamase reporter, IL-6 stimulated, 5 h; at 17.2 µM (top of the series) unless noted;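 also: ME-180 cervical cancer cells given 40 pM IL-6 alongside compound; SIE-controlled beta-lactamase reporter measured as 460/530 nm FRET emission ratio; % is scaled to controls: 0 for no effect and ±100 for the full control effect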
How it was run: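 IL-6/STAT signaling read in ME-180 cells via an SIE beta-lactamase reporter. Stimulus was 40 pM IL-6 (its AC50) for 5 hrs, so both activation and inhibition register.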

[3] = target: Glucocorticoid receptor (Homo sapiens) (UniProt P04150); assay: GR-GFP Redistribution (AID 450;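 active = compounds whose dose series gives a full or clear partial fitted curve of increased nuclear translocation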; also: potency is read from the fitted curve at half-maximal effect)
[4] = target: Glucocorticoid receptor (Homo sapiens) (UniProt P04150); assay: GR-EFC Redistribution (AID 451; calls by dose curve; also: potency is read from the fitted curve at half-maximal effect); conditions: CHO-K1 GR-EFC translocation, beta-gal luminescence, 2 h
How it was run: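 Translocation of GR-ED fusion to nuclear EA restores b-gal, read by luminescence after 1 h room-temperature detection. Engineered CHO-K1 biosensor cells, 1,000/well, exposed 2 h at 37 C to titrations up to 46 uM final.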

[5] = target: Mitogen-activated protein kinase 10 (Mus musculus) (UniProt Q61831); assay: JNK3 AlphaScreen Assay (AID 530);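 also: kinase came from lysate of stimulated human HepG2 cells; signal reports phosphorylation of biotinylated GST-cJun 1-79 at Ser73 with 10 µM ATP; % is scaled to controls: 0 for no effect and ±100 for the full control effect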
How it was run: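 Room-temperature AlphaScreen kinase assay; pre-activated HepG2 lysate as JNK3 source, biotin-GST-cJun(1-79) substrate, 10 uM ATP, compound 15 min preincubation.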

Chain of Glucocorticoid receptor (Homo sapiens) (P04150 whole entry, looked up, the tested form may be a part): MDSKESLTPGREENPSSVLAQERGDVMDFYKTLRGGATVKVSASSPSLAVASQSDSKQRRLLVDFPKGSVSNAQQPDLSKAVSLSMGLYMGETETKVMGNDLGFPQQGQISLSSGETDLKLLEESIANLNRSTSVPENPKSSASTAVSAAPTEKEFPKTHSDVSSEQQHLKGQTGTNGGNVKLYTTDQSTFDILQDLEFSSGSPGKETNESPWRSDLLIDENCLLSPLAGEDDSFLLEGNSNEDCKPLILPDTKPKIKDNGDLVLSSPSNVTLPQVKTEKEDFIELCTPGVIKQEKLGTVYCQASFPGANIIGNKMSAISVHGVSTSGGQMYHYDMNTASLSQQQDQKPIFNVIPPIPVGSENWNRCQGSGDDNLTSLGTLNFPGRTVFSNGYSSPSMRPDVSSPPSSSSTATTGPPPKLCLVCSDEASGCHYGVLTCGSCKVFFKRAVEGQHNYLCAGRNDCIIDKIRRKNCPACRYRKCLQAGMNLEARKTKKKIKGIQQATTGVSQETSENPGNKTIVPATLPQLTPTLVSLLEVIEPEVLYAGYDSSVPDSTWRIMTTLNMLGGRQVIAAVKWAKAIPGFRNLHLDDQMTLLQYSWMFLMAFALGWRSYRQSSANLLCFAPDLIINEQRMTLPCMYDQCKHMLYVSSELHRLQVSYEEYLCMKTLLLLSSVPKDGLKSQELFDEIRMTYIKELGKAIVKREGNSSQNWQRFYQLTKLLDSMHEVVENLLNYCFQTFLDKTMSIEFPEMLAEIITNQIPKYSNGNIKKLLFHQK

CCCc1[nH]nc2c1C(c1cccc(OC)c1)C(C#N)=C(N)O2 (stereo not given)
inactive: activity change, negative = inhibition [1] 1.34% | activity, negative = inhibition [2] -24.8% | Potency [3] > 20.6 µM

Cc1ccc(-n2ncc3c(NCc4ccc5c(c4)OCO5)ncnc32)c(C)c1
inactive: activity change, negative = inhibition [1] 8.44% | activity, negative = inhibition [2] -19.8% | Potency [3] > 20.6 µM

O=C(O)CSCC(=O)Nc1ccc(S(=O)(=O)N2CCCCC2)cc1
inactive: activity change, negative = inhibition [1] 5.47% | activity, negative = inhibition [2] 23% | Potency [3] > 20.6 µM

N#Cc1nc(-c2cccs2)oc1NCc1ccccc1Cl
inactive: activity change, negative = inhibition [1] -29.4% | activity, negative = inhibition [2] -12.6% | Potency [3] > 20.6 µM

CCCOc1ccc(N2C(=O)C3ON(c4ccccc4)C(c4ccc(O)c(OC)c4)C3C2=O)cc1 (stereo not given)
inactive: activity change, negative = inhibition [1] 10.7% | activity, negative = inhibition [2] -20% | Potency [3] > 20.6 µM

COC(=O)[C@@H](NC(=O)c1cc(-c2ccccc2)nc2ccccc12)c1ccccc1
inactive: activity change, negative = inhibition [1] -7.43% [at 38 µM] | activity, negative = inhibition [2] 1.95% [at 38 µM] | Potency [3] > 46 µM | Potency [4] > 46 µM | Potency [5]
